In PubChem BioAssay AID1814 (Broad Institute, 2009):
Among all 300,000 compounds or so, about 22,000 (7.3%) were called active. Inconclusive results (about 2%) are left out. Cut-off read from the data, not from the text of the source: active = activity score below about -60%; inconclusive = mostly about -28% to -61%; inactive = positive scores. This excerpt belongs to a sample that is enriched for actives.

assay: Activators via SNCA 5'UTR binding, MLPCN (AID 1814); conditions: alpha-synuclein 5'UTR reporter, activators screen; hits give low values; tested at 7.5 µM

SMILES | activity score
O=C(NC1=NCCS1)c1ccc(Cl)s1 | -112% (active)
CC(=O)Nc1cccc(C(=O)OCC(=O)NCc2cc(C)c(O)c(C)c2)c1 | -62.5% (active)
CCOC(=O)c1cc2cc(C)ccc2[nH]1 | -132% (active)
Cc1cccc(C(=O)OC(C)CN2CCN(C)CC2)c1 (centres undefined) | -64.7% (active)
Cc1cc(/C=N/NC(=O)c2cccnc2)c(C)n1CC(C)C | -116% (active)
CC(C)(C)c1csc(NC2=NS(=O)(=O)c3ccccc32)n1 | -127% (active)
CCOC(=O)N1CCN(S(=O)(=O)c2ccc(C(=O)Nc3ccc(F)cc3F)cc2)CC1 | 69.5% (inactive)
Cc1cc(C)c2nc3nc(C)cc(C)c3c(N)c2c1 | -190% (active)
Cn1c(SCc2nc3ccccc3s2)nnc1-c1ccc2c(c1)OCO2 | -72.1% (active)
CC(C)OC(=O)c1sc2nc3c(cc2c1N)C(=O)CCC3 | -182% (active)
CCCOc1cccc(C(=O)Nc2nnn(CCC)n2)c1 | -87.6% (active)
Cc1nc2ccccc2cc1OCc1ccc(F)cc1 | -71.1% (active)
Cc1ccc(-c2cc(=O)c3ccc(F)cc3[nH]2)cc1 | -68.9% (active)
C/C(=N\NC(=O)OC(C)(C)C)c1ccc[nH]1 | -122% (active)
O=C(c1cc(COc2ccc(F)c(F)c2)on1)N1CCOCC1 | -68.2% (active)
CCOC(=O)c1ccc(NC(=O)Cc2cccs2)cc1 | -126% (active)
COc1cc(SC)ccc1C(=O)NCCOc1ccccc1Cl | -151% (active)
CCOc1ccc2cc(C#N)c(SCC(=O)OC)nc2c1 | -145% (active)
c1ccc(-c2ccc(OCCN3CCOCC3)cc2)cc1 | -93.6% (active)
O=C(CC1Nc2ccccc2NC1=O)Nc1ccccc1 (centres undefined) | -128% (active)
Cn1c(-c2ccc(C(=O)c3ccccc3)s2)nc2ccccc21 | -73.8% (active)
Fc1ccc(COc2ccc(-c3nnco3)cc2)cc1 | -126% (active)
CCn1nc(C)c(NC(=O)/C=C/c2ccc(OC)c(COc3ccc(Br)cc3)c2)c1C | 61.8% (inactive)
COc1ccc(C(=O)Nc2ccc3c(c2)OCO3)cc1OC | -100% (active)
CCOc1ccc(C(O)Cc2nc3ccccc3n2C)cc1 (centres undefined) | -67.7% (active)
CCc1ccc(Oc2coc3cc(OC(=O)c4cc5ccccc5oc4=O)ccc3c2=O)cc1 | -67% (active)

SMILES | activity score
O=C(O)c1ccccc1CSc1nc2ccccc2s1 | -62.9% (active)
CC1CCCN(c2ccc(C(=O)NCCc3ccccc3)cn2)C1 (centres undefined) | -104% (active)
O=C(c1ccc2ccccc2n1)N1CCN(c2ccccc2Cl)CC1 | -142% (active)
COc1ccc(Nc2oc(-c3ccccc3Cl)nc2C#N)cc1 | -108% (active)
COc1cccc(NC(C)=[N+](C)CCNS(=O)(=O)c2ccc(Cl)cc2)c1 | -156% (active)
COc1ccc(Nc2ncnc3sc(C)cc23)cc1 | -159% (active)
CCOc1cc(/C=N/Nc2cc(C)nc3ccc(C)cc23)ccc1O | -66.2% (active)
COC(=O)c1c(NC(=O)c2ccc(S(=O)(=O)N3CCOCC3)cc2)sc2c1CCN(C(C)C)C2 | -85.3% (active)
Fc1ccc2nc(N3CCCCC3)sc2c1 | -129% (active)
O=C(Nc1cccc(Cl)c1)Nc1ccccc1NS(=O)(=O)c1cccs1 | -81.4% (active)
O=C(CN1CCCCCC1)Nc1c(Cl)cc(Cl)cc1Cl | -86.3% (active)
O=C(Nc1ccc([N+](=O)[O-])cc1)OCCc1ccccn1 | -144% (active)
COc1ccc(N2C(=O)c3ccccc3NC2c2ccc(OC)c(CN3CCOCC3)c2)cc1 (centres undefined) | -72.6% (active)
CSc1cccc(NC(=S)N(C(C)C)C(C)c2ccccn2)c1 (centres undefined) | -66.1% (active)
CC(/C=N/NC(=O)c1cc(-c2ccc3ccccc3c2)n[nH]1)=C\c1ccco1 | -220% (active)
Clc1ccc(N/N=C/c2cccs2)nn1 | -131% (active)
O=C(Nc1ccn(Cc2ccccc2)n1)c1cccc(F)c1 | -95.8% (active)
COc1cccc(C(=O)NNC(=O)c2cccc(F)c2)c1 | -79.5% (active)
COc1ccccc1Nc1ncc(C(C)=O)c(C)n1 | -80.4% (active)
Cc1ccc(NC(=O)OCc2cncs2)cc1 | -112% (active)
Cc1c(NC(=O)c2coc(=O)c(Br)c2)c(=O)n(-c2ccccc2)n1C | -75.7% (active)
CCOC(=O)C1(Cc2ccccc2C(F)(F)F)CCN(C(=O)c2cc(C)n(C)n2)CC1 | -117% (active)
CCC(NC(=O)c1cc(COc2ccc(F)c(F)c2)on1)c1ccncc1 (centres undefined) | -78.1% (active)
CC(C)(C)C(=O)c1cnc(Nc2ccccc2)s1 | -123% (active)
Cc1ccc(Cc2nc(-c3cccc(C)c3)no2)cc1 | -173% (active)
CCCCSc1nc2ccccc2[nH]1 | -86.8% (active)

SMILES | activity score
CC(O)c1ccc(OCCN(C)c2ccccn2)cc1 (centres undefined) | -143% (active)
O=C(Nc1ccc(C2CC2(Cl)Cl)cc1)c1cccc([N+](=O)[O-])c1 (centres undefined) | -92.3% (active)
O=c1c2c(nc3cc(-c4cccc(Cl)c4)[nH]n13)CCCC2 | 18.5% (inactive)
CCS(=O)(=O)n1nc(-c2ccccc2)nc1SCc1ccccc1 | -118% (active)
O=[N+]([O-])c1ccccc1S(=O)(=O)Nc1cccc2cccnc12 | 59.9% (inactive)
Cc1cccc(NC(=O)Cc2ccc(Br)cc2)n1 | -90.2% (active)
CCN1CCN(C(C(=O)NC2CCCC2)c2cc3c(cc2[N+](=O)[O-])OCO3)CC1 (centres undefined) | -63% (active)
O=C(Nc1ccc2oc(-c3ccccc3F)nc2c1)c1ccco1 | -128% (active)
COc1ccc(-c2csc(NC(=O)COC(=O)Cc3ccc(Cl)cc3Cl)n2)cc1 | -99.4% (active)
CCOC(=O)/C(C#N)=C/c1ccc(N2CCCCC2)cc1 | -72.9% (active)
N#Cc1ccccc1NC(=O)c1ccc2c(c1)OCO2 | -87.9% (active)
COc1cc(/C=C2/C(=O)ON=C2C)ccc1OCc1cccc(F)c1 | -149% (active)
O=[N+]([O-])/C=C/c1ccc2c(ccn2Cc2ccccc2)c1 | 84.5% (inactive)
Cc1ccsc1/C=N/Nc1ccc(Cl)nn1 | -101% (active)
O=C(Nc1ncccc1O)c1ccc(C(=O)c2ccccc2)cc1 | -507% (active)
Cc1ccc2nc(Nc3ccccc3)cc(C)c2c1 | -82.2% (active)
c1ccc(CN=C2Nc3ccccc3CS2)nc1 | -111% (active)
O=C1Oc2ccccc2C(=O)/C1=C/c1ccccc1O | -96.6% (active)
Cc1onc(-c2ccccc2Cl)c1C(=O)N(Cc1ccc(N(C)C)cc1)C(C)C | 73.1% (inactive)
S=C(Nc1ccc2c(c1)OCO2)N1CCCC1 | -93.7% (active)
Cc1cc(NC(=O)COc2ccc(Cl)cc2Cl)n(CCC#N)n1 | -122% (active)
CSc1ccccc1OCc1cc(C(=O)N2C[C@H]3CC[C@H]2C3)no1 | -85.5% (active)
COc1ccc(C(=O)Nc2ccc(C3(C#N)CCCC3)cc2)cc1OC | -120% (active)
Cc1ccc(-c2csc(NC(=O)C3=COCCO3)n2)cc1C | -176% (active)
COC(=O)c1ccc(NCC(=O)c2ccccc2)cc1 | -123% (active)
CCN(CC)c1ccc(C(=O)OCC(=O)c2ccco2)cc1 | -179% (active)

SMILES | activity score
CC(C)n1c(O)c(N=Nc2ccccn2)c2ccccc21 | -76.9% (active)
CSc1nsc(NC(=O)Nc2ccccc2)n1 | -123% (active)
CCSc1nsc(NC(=O)Nc2cccc(C(C)=O)c2)n1 | -111% (active)
Cc1ccc(NC(=O)c2sccc2C)cc1[N+](=O)[O-] | -217% (active)
COCCN(C(=O)c1ccco1)c1nnc(-c2ccc(OC)cc2)s1 | -68.7% (active)
COc1cccc(NC(=O)C(=O)c2cn(CC(=O)N3CCOCC3)c3ccccc23)c1 | -77.7% (active)
CC(C)c1ccc(NC(=O)NC2CCCCC2)cc1 | -244% (active)
COC(=O)c1ccc(NC(=O)c2ccco2)cc1 | -107% (active)
COc1ccc(/C=C2\SC(=O)N(CCC(=O)NC3CCS(=O)(=O)C3)C2=O)cc1 (centres undefined) | -71.6% (active)
CCCOc1ccc(C(=O)C(CCC(CNCC)C(=O)c2ccc(OCCC)cc2)CNCC)cc1 (centres undefined) | 107% (inactive)
O=C(CSc1nc2ccccc2[nH]1)c1cccs1 | -160% (active)
CN(C)c1nc(=Nc2cccc(Cl)c2)ss1 | -64.3% (active)
CCc1cc2c(=O)c(-c3ccon3)c(N)oc2cc1OC | -160% (active)
O=C(/C=C/c1ccc(Cl)c([N+](=O)[O-])c1)c1ccc(O)cc1 | -156% (active)
Cc1cccc(NC(=O)c2ccc([N+](=O)[O-])o2)c1 | -159% (active)
COc1ccc(Nc2cc(=O)oc3ccccc23)cc1 | -97.7% (active)
O=C(CC1CCCCC1)NCc1ccccc1 | -86.3% (active)
Fc1ccccc1COc1cccc2cccnc12 | -134% (active)
N#CC(=C1CCCC1)c1nc(-c2ccc(Cl)cc2)cs1 | -189% (active)
O=C(c1ccco1)N1CCN(C(=O)c2cc(-c3ccccc3F)no2)CC1 | -156% (active)
COc1ccc2nc(Nc3nc(-c4cc5ccccc5oc4=O)cs3)sc2c1 | -131% (active)
OC(c1nnc(-c2ccccc2)o1)c1cccs1 (centres undefined) | -90.8% (active)
c1ccc(CSc2nnc(-c3ccco3)n2Cc2ccccc2)cc1 | -126% (active)
CCOc1ccc(/C(O)=C2\C(=O)C(=O)N(c3ccc(OC)cc3)C2c2ccccc2[N+](=O)[O-])cc1 (centres undefined) | -69.2% (active)
CCOC(=O)c1sc(=NC(=O)/C=C/c2cccs2)n(C)c1C | -201% (active)
CCNC(=O)N1CCCC(C(=O)c2ccc(-c3ccccc3)cc2)C1 (centres undefined) | -101% (active)
